# Reference: publication PMC4081100, “A DNA-binding-site landscape and regulatory network analysis for NAC transcription factors in Arabidopsis thaliana”
# Assays:
# Assay in all cases: universal protein binding microarray (PBM); transcription factors of Arabidopsis thaliana; high values mean tight binding
# Details in all cases: protein: recombinant; tags: GST; chain copies: 2; dsDNA, one strand shown
# GST-ANAC092(1-176) = biological target: T1, GST-ANAC092(1-176) (Arabidopsis thaliana, UniProt Q9FKA0 1-176)
# T1 sequence: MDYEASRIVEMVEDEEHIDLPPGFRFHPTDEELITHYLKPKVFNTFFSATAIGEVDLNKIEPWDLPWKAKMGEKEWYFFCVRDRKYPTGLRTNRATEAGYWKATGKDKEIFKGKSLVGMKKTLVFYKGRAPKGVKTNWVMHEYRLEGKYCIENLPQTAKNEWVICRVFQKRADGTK
# Outline: (§1)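 Binding is expressed as the normalised enrichment score (E-score). Proteins carrying a GST tag, whether NAC-domain, full-length or DNA-binding-domain forms, were induced in cells, and zinc acetate was added for zinc-finger proteins. After purification on glutathione–Sepharose 4B and quantification by A280 or anti-GST western blot, each was applied in duplicate at 200 to 500 nM final to custom all-10-mer Agilent 4 × 180K arrays made double-stranded by primer extension. Gapped and ungapped 8-mers were scored.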
# GST-NTL6(1-168) = GST-NTL6(1-168) (Arabidopsis thaliana, UniProt Q9SCK6 1-168)
# Chain of GST-NTL6(1-168) (Q9SCK6 1-168): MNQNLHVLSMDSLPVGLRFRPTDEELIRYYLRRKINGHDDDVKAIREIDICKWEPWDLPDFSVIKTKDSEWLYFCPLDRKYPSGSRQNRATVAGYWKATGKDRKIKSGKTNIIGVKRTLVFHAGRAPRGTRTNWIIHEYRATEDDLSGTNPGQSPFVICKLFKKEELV
# Outline: as §1
# GST-ANAC019 NAC domain = biological target: T2, GST-ANAC019 NAC domain (Arabidopsis thaliana, UniProt Q9C932 14-162)
# T2 sequence: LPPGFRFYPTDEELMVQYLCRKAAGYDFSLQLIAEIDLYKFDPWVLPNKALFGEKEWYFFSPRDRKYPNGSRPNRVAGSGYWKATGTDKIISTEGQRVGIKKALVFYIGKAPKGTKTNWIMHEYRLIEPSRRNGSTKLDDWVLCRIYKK
# Outline: as §1
# GST-ANAC055(1-171) = biological target: T3, GST-ANAC055(1-171) (Arabidopsis thaliana, UniProt Q9LDY8 1-171)
# T3 sequence: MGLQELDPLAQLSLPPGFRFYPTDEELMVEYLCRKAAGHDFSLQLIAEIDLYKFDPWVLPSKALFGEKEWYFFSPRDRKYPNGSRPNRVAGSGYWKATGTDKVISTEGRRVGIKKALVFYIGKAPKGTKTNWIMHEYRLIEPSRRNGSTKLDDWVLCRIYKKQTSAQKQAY
# Outline: as §1
# GST-ATAF1 NAC domain = biological target: T4, GST-ATAF1 NAC domain (Arabidopsis thaliana, UniProt Q39013 7-158)
# T4 sequence: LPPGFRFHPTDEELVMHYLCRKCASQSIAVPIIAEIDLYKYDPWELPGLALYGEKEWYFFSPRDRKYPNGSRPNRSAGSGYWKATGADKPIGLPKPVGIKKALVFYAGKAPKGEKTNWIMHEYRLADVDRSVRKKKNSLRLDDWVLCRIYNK
# Outline: as §1
# [1] = biological target: T5, GST-ANAC092(1-285) full length (Arabidopsis thaliana, UniProt Q9FKA0 1-285)
# T5 sequence: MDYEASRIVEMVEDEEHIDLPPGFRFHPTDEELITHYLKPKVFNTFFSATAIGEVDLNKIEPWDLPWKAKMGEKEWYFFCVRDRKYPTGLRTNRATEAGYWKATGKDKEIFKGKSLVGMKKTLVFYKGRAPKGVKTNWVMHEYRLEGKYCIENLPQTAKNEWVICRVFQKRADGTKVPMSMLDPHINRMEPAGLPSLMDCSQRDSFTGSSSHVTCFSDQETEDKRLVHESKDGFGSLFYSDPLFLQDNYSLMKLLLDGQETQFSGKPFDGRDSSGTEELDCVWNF
# Outline: as §1
# GST-NAP(1-166) = biological target: T6, GST-NAP(1-166) (Arabidopsis thaliana, UniProt O49255 1-166)
# T6 sequence: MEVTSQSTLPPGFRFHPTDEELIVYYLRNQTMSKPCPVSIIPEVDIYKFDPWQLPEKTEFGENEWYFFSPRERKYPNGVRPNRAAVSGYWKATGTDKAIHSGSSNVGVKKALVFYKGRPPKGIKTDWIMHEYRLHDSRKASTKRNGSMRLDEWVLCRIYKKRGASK
# Outline: as §1
# GST-NST2(1-184) = biological target: T7, GST-NST2(1-184) (Arabidopsis thaliana, UniProt Q9M274 1-184)
# T7 sequence: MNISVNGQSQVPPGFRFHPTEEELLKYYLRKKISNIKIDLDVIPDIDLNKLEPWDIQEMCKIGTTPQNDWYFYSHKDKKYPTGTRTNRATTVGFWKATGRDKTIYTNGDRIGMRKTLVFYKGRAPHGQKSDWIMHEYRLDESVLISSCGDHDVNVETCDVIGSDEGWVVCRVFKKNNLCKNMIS
# Outline: as §1
# GST-NTL8 NAC domain = biological target: T8, GST-NTL8 NAC domain (Arabidopsis thaliana, UniProt Q9XIN7 14-156)
# T8 sequence: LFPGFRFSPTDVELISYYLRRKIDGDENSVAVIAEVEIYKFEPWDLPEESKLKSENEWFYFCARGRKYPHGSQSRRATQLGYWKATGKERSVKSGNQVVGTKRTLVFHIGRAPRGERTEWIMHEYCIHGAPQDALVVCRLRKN
# Outline: as §1
# GST-SND1(1-203) = biological target: T9, GST-SND1(1-203) (Arabidopsis thaliana, UniProt Q9LPI7 1-203)
# T9 sequence: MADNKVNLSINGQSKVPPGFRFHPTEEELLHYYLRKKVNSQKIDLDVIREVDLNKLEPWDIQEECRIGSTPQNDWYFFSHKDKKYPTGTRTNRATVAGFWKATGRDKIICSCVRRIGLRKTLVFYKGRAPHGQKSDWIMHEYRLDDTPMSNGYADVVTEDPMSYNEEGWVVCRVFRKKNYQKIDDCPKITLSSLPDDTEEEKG
# Outline: as §1
# GST-VND3 NAC domain = biological target: T10, GST-VND3 NAC domain (Arabidopsis thaliana, UniProt Q9FH59 12-162)
# T10 sequence: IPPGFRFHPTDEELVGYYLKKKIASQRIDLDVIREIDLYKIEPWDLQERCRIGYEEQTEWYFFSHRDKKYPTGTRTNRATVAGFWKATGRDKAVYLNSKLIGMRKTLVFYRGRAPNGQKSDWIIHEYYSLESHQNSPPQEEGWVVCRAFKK
# Outline: as §1
# GST-VND7 NAC domain = biological target: T11, GST-VND7 NAC domain (Arabidopsis thaliana, UniProt Q9C8W9 9-158)
# T11 sequence: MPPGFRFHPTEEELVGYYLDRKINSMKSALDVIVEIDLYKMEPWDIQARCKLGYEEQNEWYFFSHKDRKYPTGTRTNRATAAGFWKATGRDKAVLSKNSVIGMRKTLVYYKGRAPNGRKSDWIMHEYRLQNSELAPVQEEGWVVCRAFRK
# Outline: as §1
Sequence,binding signal (GST-ANAC092(1-176)) [E-score],binding signal (GST-NTL6(1-168)) [E-score],binding signal (GST-ANAC019 NAC domain) [E-score],binding signal (GST-ANAC055(1-171)) [E-score],binding signal (GST-ATAF1 NAC domain) [E-score],binding signal [1] [E-score],binding signal (GST-NAP(1-166)) [E-score],binding signal (GST-NST2(1-184)) [E-score],binding signal (GST-NTL8 NAC domain) [E-score],binding signal (GST-SND1(1-203)) [E-score],binding signal (GST-VND3 NAC domain) [E-score],binding signal (GST-VND7 NAC domain) [E-score]
ACGTAACC,0.442,0.149,0.389,0.412,0.389,0.463,0.43,0.338,0.328,0.392,0.409,0.414
AAACGTAA,0.261,0.216,0.268,0.325,0.296,0.378,0.294,0.302,0.154,0.435,0.344,0.294
ACGCAACT,0.472,0.105,0.477,0.433,0.416,0.472,0.478,0.39,0.0824,0.422,0.462,0.462
CAAGTAAC,0.352,0.316,0.134,0.203,0.0948,0.408,0.0502,0.298,0.185,0.301,0.209,0.0947
CGTTTCCC,0.244,0.14,0.176,0.176,0.108,0.274,0.28,0.0635,0.422,0.265,0.179,0.186
AAGCAAAG,0.302,0.342,0.176,0.125,0.0761,0.369,0.11,0.278,0.222,0.403,0.198,0.25
GTACGAAA,0.38,0.184,0.267,0.274,0.24,0.413,0.247,0.285,0.116,0.277,0.294,0.196
CAAGCAAG,0.369,0.235,0.163,0.0997,0.0612,0.419,–,0.265,0.111,0.395,0.0934,0.14
GTTAAGTA,0.119,0.45,0.171,0.0947,0.218,0.123,–,0.148,0.228,0.202,0.245,0.0716
TACGCAAA,0.469,0.104,0.385,0.315,0.323,0.469,0.355,0.393,0.0978,0.473,0.405,0.334
ATGACGTA,0.443,0.0683,0.372,0.346,0.374,0.437,0.404,0.317,0.098,0.446,0.437,0.386
AAGTAATC,0.348,0.414,0.144,0.154,0.22,0.37,–,0.285,0.328,0.347,0.188,0.136
AAGGAAAT,0.191,0.384,0.147,0.0899,0.122,0.163,0.06,0.15,0.466,0.258,0.144,0.0723
ATTCCGTA,0.209,0.17,0.456,0.385,0.308,0.342,0.381,0.194,0.0978,0.239,0.434,0.374
GTAAGAAA,0.296,0.422,0.224,0.206,0.311,0.332,0.101,0.289,0.214,0.303,0.16,0.19
GTTAAGCA,0.131,0.408,0.0907,0.0654,0.119,0.153,–,0.209,–,0.223,0.143,0.0676
ACTTAACC,0.197,0.402,0.17,0.115,0.132,0.186,–,0.164,0.243,0.221,0.203,0.209
TTACGAAA,0.396,0.121,0.248,0.221,0.278,0.409,0.087,0.227,0.067,0.434,0.26,0.233
ACGTAACT,0.443,0.174,0.48,0.451,0.444,0.424,0.474,0.251,0.247,0.325,0.466,0.474
TTAAGTAA,0.236,0.48,0.198,0.0996,0.168,0.3,–,0.258,0.34,0.403,0.17,0.135
GAAGTAAA,0.214,0.409,0.0501,0.107,0.211,0.305,–,0.224,0.222,0.329,0.179,0.18
TGCCGTAA,0.432,0.114,0.448,0.408,0.436,0.433,0.402,0.328,0.324,0.457,0.437,0.449
GCGTATAA,0.375,0.0699,0.0915,0.23,0.229,0.409,0.181,0.285,0.11,0.399,0.213,0.161
ACAAGTAA,0.41,0.25,0.125,0.236,0.238,0.439,–,0.288,–,0.257,0.249,0.0784
GGAAGTAA,0.249,0.404,0.151,0.104,0.123,0.307,–,0.248,0.203,0.259,0.133,0.0641
CAAGTTAC,0.371,0.256,0.163,0.178,0.134,0.411,0.144,0.238,0.167,0.323,0.254,0.184
GTAAGGAA,0.259,0.486,0.23,0.193,0.239,0.29,0.268,0.271,0.392,0.35,0.231,0.236
